Compound activity from PubChem BioAssay.
hcDAF-12 act – H. contortus DAF-12 nuclear receptor activators, primary screen, cell-based, luminescence, HEK293, lit1-tk-luc reporter. 1.4% of 370,000 active. activation, % at 6.8 µM. AID 652067, 2013. HEK293 hcDAF-12 lit1-tk-luc reporter; 0% DMSO, 100% Δ7-dafachronic acid;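 active = activation above the mean of all tested compounds plus 3 SD, cut at about 5.5% in these data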;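 note: 100% = response to 3 µM Δ7-dafachronic acid high control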
hgDAF12 agonist – H. glycines DAF-12 receptor agonists, primary screen, cell-based, luminescence, HEK293, GAL4 fusion, UAS-luciferase; AID 687014, 2013; 1.8% of 370,000 active; Nuclear hormone receptor DAF-12 (Heterodera glycines), GAL4 fusion; HEK293 GAL4-hgDAF12 UAS-luciferase reporter, agonist luminescence; normalized to butyrate control; activation, % at 6.8 µM;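 active = activation above a cutoff set at the mean of all screened compounds plus 3 SD, cut at about 10% in these data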;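 note: 0% = DMSO wells and 100% = sodium butyrate wells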
DAX1 inh-1 – DAX1 (NR0B1) inhibitors on StAR promoter, primary screen, cell-based, luminescence, SF-1 (NR5A1), full-length DAX-1; 1.1% of 370,000 active; HEK293T StAR-luciferase reporter, SF-1/DAX-1 repression relief; inhibition, % at 6.8 µM;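 active = inhibition above the mean over all tested compounds plus 3 SD, cut at about 3.6% in these data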;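 note: 0% = DAX-1 cells with DMSO and 100% = cells lacking DAX-1 with DMSO; higher inhibition means more luminescence from relief of DAX-1 repression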
DAX1 inh-2 – DAX1 (NR0B1) inhibitors, primary screen, cell-based, HEK293, Gal4-DAX1, luciferase luminescence; HEK293 Gal4-DAX1 luciferase reporter; inhibition, % at 6.75 µM; 0.99% of 340,000 active; AID 504766, 2011;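 active = inhibition above the mean over all tested compounds plus 3 SD, cut at about 4.2% in these data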;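 note: 0% = DAX1-transfected cells with DMSO and 100% = empty-vector control cells with DMSO; inhibition shows as a rise in luminescence from relieved DAX1 repression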
Target sequence (P51843 207-470 limits assumed): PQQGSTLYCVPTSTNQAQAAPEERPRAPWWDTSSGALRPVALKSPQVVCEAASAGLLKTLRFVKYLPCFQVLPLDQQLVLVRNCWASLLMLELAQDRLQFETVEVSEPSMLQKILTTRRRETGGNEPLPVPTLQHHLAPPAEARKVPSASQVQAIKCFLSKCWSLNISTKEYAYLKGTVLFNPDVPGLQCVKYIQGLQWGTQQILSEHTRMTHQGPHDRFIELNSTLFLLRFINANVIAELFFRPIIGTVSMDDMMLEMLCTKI
ssDAF-12 act – S. stercoralis DAF-12 nuclear receptor activators, primary screen, cell-based, luminescence, HEK293, GRIP1 co-expression, lit1-tk-luc; Nuclear hormone receptor DAF-12 (Strongyloides stercoralis); HEK293 ssDAF-12/GRIP1 lit1-tk-luc reporter; % of 3 µM dafachronic acid response; activation, % at 6.8 µM; 1% of 370,000 active; AID 652126, 2013;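 active = activation above the mean over all tested compounds plus 3 SD, cut at about 0.9% in these data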;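 note: 0% = DMSO-only wells and 100% = 3 µM delta7-dafachronic acid wells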
DAX1 inh confirm – DAX1 (NR0B1) inhibitors relieving SF-1 repression, confirmation, cell-based, luminescence, HEK293T, full-length DAX-1, SF-1 activated StAR promoter | HEK293T StAR-promoter luciferase reporter, SF-1/DAX-1 repression | inhibition, % at 6.8 µM | 87% of 2,400 active | AID 652134, 2013 | shares compounds with DAX1 inh-1;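 active = inhibition above the average of every tested compound plus 3 SD, cut at about 3.8% in these data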;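 note: 0% = DAX-1 cells with DMSO and 100% = no DAX-1 control cells with DMSO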
SF1 AF2mut Luc – StAR reporter signal changes without DAX1, counter-screen for DAX1 inhibitor project, cell-based, luminescence, AF-2 mutant SF-1, transactivation; HEK293 StAR-luciferase, SF-1 AF2 mutant; inhibition, % at 6.8 µM; AID 652136, 2013; shares compounds with DAX1 inh-1; 78% of 2,400 active;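 active = inhibition above the mean of all tested compounds plus 3 SD, cut at about 3% in these data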;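 note: 0% = DAX-1 transfected cells with DMSO and 100% = cells without DAX-1 with DMSO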
Active calls of the source: *. A selection: hits, their analogues and other compounds. The true share with any hit is near 4.1%.

`CC(=O)c1ccc(NC(=O)c2ccn[nH]2)cc1` gave hcDAF-12 act 4.5, hgDAF12 agonist 7.5, DAX1 inh-1 2.0, DAX1 inh-2 1.8 and ssDAF-12 act -0.2.
Screening CN(C)c1ccc(NC(=O)c2cnsn2)cc1 returned hcDAF-12 act 3.5, hgDAF12 agonist 10.4, DAX1 inh-1 6.3*, DAX1 inh-2 -0.7, ssDAF-12 act -0.5, DAX1 inh confirm 7.4* and SF1 AF2mut Luc 1.7.
O=C(Nc1ccc(F)cc1F)c1ccc2c(=O)n3c(nc2c1)CCC3 was read as hcDAF-12 act 3.2, hgDAF12 agonist 12.7*, DAX1 inh-1 10.6*, DAX1 inh-2 0.5, ssDAF-12 act -0.1, DAX1 inh confirm 7.9* and SF1 AF2mut Luc 6.5*.
COc1ccccc1Cc1c(-c2ccc(C)cc2)nc2ccc(Br)cn12 was read as hcDAF-12 act 6.3*, hgDAF12 agonist 23.1*, DAX1 inh-1 7.4*, ssDAF-12 act 0.6, DAX1 inh confirm 8.2* and SF1 AF2mut Luc 5.6*.
`CC(C)Cc1cc(C(=O)NCc2cccnc2)no1` gave hcDAF-12 act 0.7, hgDAF12 agonist 9.9, DAX1 inh-1 2.5, DAX1 inh-2 2.0 and ssDAF-12 act -0.7.
Screening Cc1ccc(NC(=O)C/C(N)=N/OC(=O)Nc2cccc(C)c2)cc1 returned hcDAF-12 act 2.1, hgDAF12 agonist 3.4, DAX1 inh-1 5.0*, DAX1 inh-2 -0.1, ssDAF-12 act -1.1, DAX1 inh confirm 2.1 and SF1 AF2mut Luc 0.6.
For O=C(OCC(=O)N1CCN(c2ccccc2)CC1)c1ccccc1OC(F)F the results were hcDAF-12 act -0.5, hgDAF12 agonist 0.1, DAX1 inh-1 5.0*, DAX1 inh-2 -0.4, ssDAF-12 act -0.9, DAX1 inh confirm -1.9 and SF1 AF2mut Luc -0.8.
COc1ccc(C2CC(=O)C(c3ccc(C(C)=O)cc3)=CN2Cc2ccccc2)cc1 (configuration not stated) was read as hcDAF-12 act -0.1, hgDAF12 agonist -1.1, DAX1 inh-1 -0.1 and ssDAF-12 act -1.0.
Screening Cc1ccc(S(=O)(=O)N(C)[C@H]2C[C@H]3c4cc(-c5ccc6c(c5)OCO6)ccc4CCN3C[C@H]2[C@H](C)O)cc1 returned hcDAF-12 act -0.6, hgDAF12 agonist -3.1, DAX1 inh-1 0.6 and ssDAF-12 act -0.7.
For COc1ccc(C(CNC(=O)c2ccc(Cl)c(NC(=O)c3cccs3)c2)N2CCCC2)cc1 (configuration not stated) the results were hcDAF-12 act -0.3, hgDAF12 agonist 3.2, DAX1 inh-1 4.8*, DAX1 inh-2 -1.3, ssDAF-12 act -0.7, DAX1 inh confirm 3.9* and SF1 AF2mut Luc 2.5.
Screening COc1ccc(-c2coc3cc(O)ccc3c2=O)cc1O returned hcDAF-12 act 1.3, hgDAF12 agonist 13.1*, DAX1 inh-1 5.0*, DAX1 inh-2 3.6, ssDAF-12 act 0.3, DAX1 inh confirm 6.5* and SF1 AF2mut Luc 3.3*.
Screening O=C(Nc1nc2ncccn2c1-c1ccc(F)c(F)c1)c1ccc(F)cc1 returned hcDAF-12 act -0.7, hgDAF12 agonist -1.6, DAX1 inh-1 -1.3 and ssDAF-12 act -1.1.
